# Screening results as filed in PubChem BioAssay.
# FBW7 act: human FBW7 E3 ligase activation, primary screen; 0.13% of 650,000 active; AID 1259310; Q969H0; AlphaScreen FBW7–phospho-cyclin E peptide binding, activator screen; normalized activity (activation), % at 26.1 µM; in the data active = normalized activity above about 1.9%;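 note: purified mutant Fbw7 with reduced substrate affinity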
# GPR151 ag: activates the human receptor GPR151. Q8TDV0. PathHunter beta-arrestin GPR151 cells, luminescence. activation, % at 11.2 µM. 1% of 650,000 active; in the data active = activation above about 4.9%;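 note: 0% = median of compound wells and 100% = cells with positive control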
# TEAD-YAP inh: TEAD-YAP interaction inhibition. HEK-TIYL cells, TEAD-Gal4/YAP UAS-luciferase luminescence. inhibition, % at 9.12 µM. 1.4% of 640,000 active. AID 1259422; in the data active = inhibition above about 32%;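 note: 0% = median of test compound wells and 100% = reference inhibitor wells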
# MITF primary: blocks human microphthalmia-associated transcription factor. 0.91% of 650,000 active. AlphaScreen MITF homodimerization, bead proximity signal. inhibition, % at 2.6 µM. AID 1259374; in the data active = inhibition above about 50%;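 note: 0% = vehicle wells with protein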
# GPR151 conf act: human GPR151 activation, confirmation screen; shares compounds with GPR151 ag; GPR151 PathHunter beta-arrestin cells, luminescence, 90 min; % of EA-reagent control over plate median; activation, % at 11.2 µM; 6,700 tested, under 10 active; AID 1508609;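 active = mean percent activation across replicates above the confirmation screen cutoff of 4.91%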
# GPR119 ag: activates human GPR119 in a GPR151 counter-screen; shares compounds with GPR151 ag; GPR119 PathHunter beta-arrestin cells, luminescence, 90 min; 0 = compound-well median, 100 = enzyme-acceptor control; activation, % at 11.2 µM; 0.3% of 6,700 active;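 active = mean percent activation in the counterscreen above 29.09%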;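 note: counterscreen on off-target GPR119 to flag nonselective hits from the GPR151 activator screen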
# Target sequence (Q8TDV5 whole entry, looked up): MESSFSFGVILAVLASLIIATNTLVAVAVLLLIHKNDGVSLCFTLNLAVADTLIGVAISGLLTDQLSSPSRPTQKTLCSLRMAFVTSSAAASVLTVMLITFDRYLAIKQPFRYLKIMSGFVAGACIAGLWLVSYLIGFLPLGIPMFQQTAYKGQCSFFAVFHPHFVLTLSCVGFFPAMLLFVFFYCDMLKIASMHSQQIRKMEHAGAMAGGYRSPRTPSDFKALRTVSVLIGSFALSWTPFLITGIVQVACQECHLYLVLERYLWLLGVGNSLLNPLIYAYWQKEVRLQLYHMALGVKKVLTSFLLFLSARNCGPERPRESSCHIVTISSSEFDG
# An asterisk follows results filed as active; x = no result given. An excerpt weighted towards active compounds, which were near 3.5% of everything screened.
SMILES,FBW7 act,GPR151 ag,TEAD-YAP inh,MITF primary,GPR151 conf act,GPR119 ag
O=C(Nc1ccc(Br)cn1)c1ccc(N2CCCCC2)c([N+](=O)[O-])c1,0,6.5*,-59,-4,2,9
CC(=O)c1ccc(N2CCN(CC(=O)Nc3ncc(C)s3)CC2)cc1,0,-1,0,12,x,x
O=C1/C(=C/c2ccccc2[N+](=O)[O-])SC(=S)N1C1CCS(=O)(=O)C1 (configuration not stated),0,1,6,-4,x,x
CCOc1ccc(NS(=O)(=O)c2ccc3c(c2)n(C)c(=O)n3C)cc1,0,15*,0,-7,-1,-11
O=C(/C=C/c1ccc(Br)cc1)N1CCOCC1,0,3,-25,7,x,x
OC1CCC(Nc2nc(NCc3ccccc3)c3ncn(-c4ccsc4)c3n2)CC1 (configuration not stated),0,0,-19,7,x,x
COc1ccc(-c2noc(CN3CCN(c4ccccc4)CC3C)n2)c(OC)c1OC (configuration not stated),0,4.9*,-5,12,1,6
COc1ccc(CCNS(=O)(=O)c2ccc(C)c(C(N)=O)c2)cc1,0,0,-4,0,x,x
O=C1N/C(=C/c2ccco2)C(=O)N1c1cccc(Cl)c1,0,5.2*,-11,-2,-1,1
CC(C(=O)N1CCC(CO)(Cc2ccccc2C(F)(F)F)CC1)N1CCCC1=O (configuration not stated),0,0,9,0,x,x
COc1ccc(NCc2ccc(OC)c(OC)c2OC)cc1Cl,0,7.9*,-31,17,1,15
O=C(NC1CCSC1=O)c1cccc(C(=O)NC2CCSC2=O)c1 (configuration not stated),0,5.3*,-3,-28,0,-1
CCOC(=O)/C(C#N)=C/c1ccccc1O,0,-1,8,17,x,x
CC1Cc2nc(SCC(=O)NCc3ccccc3)n(C)c(=O)c2S1 (configuration not stated),1,6.4*,-3,11,1,5
Clc1ccc(Sc2ncnc3sc4c(c23)CCCC4)cc1,0,15*,-5,-1,0,-11
O=C1NN(c2ccc(F)cc2)C(=O)/C1=C\c1cccc(Cl)c1Cl,0,5.4*,-4,-13,2,3
CC1(C)CC(=O)C2=C(C1)Nc1ccccc1NC2c1ccc(-c2ccccc2)cc1 (configuration not stated),0,2,21,-1,x,x
CC1(C)Cc2ccccc2/C(=C/C(=O)Nc2ccc([N+](=O)[O-])cc2)N1,0,5.5*,-5,-16,1,12
O=C(NNc1ncnc2c1cnn2-c1ccc(F)cc1)c1cccs1,0,2,31,-15,x,x
Cc1cccc(NC(=S)Nc2cccc(F)c2)n1,0,3,-8,20,x,x
c1cncc(-c2nc(-c3ccncc3)cc(N3CCCCC3)n2)c1,0,5.2*,16,13,-1,-8
COc1cccc(CNC(=O)C(NS(=O)(=O)c2cccc3nsnc23)C(C)C)c1 (configuration not stated),0,7.1*,4,1,0,1
COc1cc([N+](=O)[O-])ccc1-c1ccc(C(=O)Nc2ccc(Br)cn2)o1,0,7.1*,-3,4,1,17
CC1c2cccn2CCN1S(=O)(=O)c1ccccc1Cl (configuration not stated),0,5.9*,6,10,0,4
O=S(=O)(Cc1ccc2c(c1)OCO2)c1ccc2ccccc2c1,0,5.8*,-7,12,0,-12
SMILES,FBW7 act,GPR151 ag,TEAD-YAP inh,MITF primary,GPR151 conf act,GPR119 ag
CC(C)C(=O)Oc1coc(CSc2nnc(NC(=O)c3cccs3)s2)cc1=O,0,-1,-11,31,x,x
Cc1cc(Nc2ccc(Oc3ccccc3)cc2)nc(Nc2cccnc2)n1,0,-1,-8,12,x,x
CCC(=O)Nc1nnc(SCC(=O)Nc2cccc(Cl)c2)s1,1,8.8*,1,14,-1,-11
CN(Cc1ccccc1)S(=O)(=O)c1ccc2[nH]c(=O)c(=O)[nH]c2c1,0,5.2*,6,-5,0,1
CSCCC(NC(=O)c1ccc(Cl)c([N+](=O)[O-])c1)C(=O)O (configuration not stated),0,5.3*,5,0,2,12
O=C(Nc1ccccc1)c1ccc(N2C(=O)C3C4C=CC(C4)C3C2=O)cc1 (configuration not stated),0,5.0*,-52,-1,1,13
O=C(N/N=C/c1cccc(Cl)c1)c1cccs1,0,-2,-53,12,x,x
CCCNC(=O)c1ccccc1NC(=O)c1ccc(OC)cc1,0,3,3,-15,x,x
CCOC(=O)/C(=C/c1ccc(-c2cccc([N+](=O)[O-])c2)o1)C(C)=O,0,-1,-1,0,x,x
O=C1NC2(CCN(CC(=O)N3CCN(c4ccc(F)cc4)CC3)CC2)Oc2ccccc21,0,0,4,10,x,x
CCOC(=O)c1sc(NC(=S)NC(=O)c2ccccc2F)nc1C,0,-1,10,-1,x,x
Cc1ccccc1OC1=NS(=O)(=O)c2cc([N+](=O)[O-])ccc21,0,8.6*,9,11,0,-8
COC(=O)C1=CN(Cc2ccc(F)cc2)C=C(C(=O)OC)C1c1cc(Br)c(OC)c(OC)c1,0,-1,-6,2,x,x
CCc1ccc(OCCNc2cc(N3CCN(CCO)CC3)ccc2[N+](=O)[O-])cc1,0,-1,-13,8,x,x
CCCCNC(=O)CSc1nc2n[nH]c(C)c2c(=N)n1-c1ccccc1CC,0,5.9*,-22,-6,0,3
Cc1ccc(CCn2c(C)c(C)c3ccccc32)cn1,1,3,-3,9,x,x
Nc1ccccc1SC1CC(=O)N(Cc2ccccc2)C1=O (configuration not stated),0,7.1*,-24,13,0,-9
CC(O)CC(=O)N1CCc2cc(S(=O)(=O)N(C)C)ccc21 (configuration not stated),0,5.3*,-1,4,0,-9
COc1ccc(CN2CCOCC2)cc1OC,0,0,-7,11,x,x
CSc1nc(C(=O)N2CCc3nnc(CNC(=O)c4cccc(F)c4)n3CC2)cs1,0,5.2*,3,9,1,4
CCn1c(N2CCC(C(=O)NCCO)CC2)nc2ccccc21,0,0,-2,0,x,x
C=CCNC(=O)c1noc2c1CC(C(C)(C)C)CC2 (configuration not stated),0,0,-3,10,x,x
